For 54 molecules, Potency results are on record in PubChem BioAssay AID1963318 (National Center for Advancing Translational Sciences (NCATS), 2024).

SMILES strings stand for the structures. Out of some 1,300 compounds screened, about 100 (7.7%) were called active. Not shown: some 19% with an inconclusive outcome. Calls follow the shape of the dose curve; as a rule, active = well fitted activation curve with a large enough effect; inconclusive = small, poorly fitted or top-dose-only effect; inactive = no such curve, though single readings can be large or run the other way. The list is a sample of the results. Entries that show only a call come without a potency.
Potency is read from the fitted curve at half-maximal effect.

Chain of Luciferin 4-monooxygenase (Photinus pyralis) (P08659 whole entry, looked up): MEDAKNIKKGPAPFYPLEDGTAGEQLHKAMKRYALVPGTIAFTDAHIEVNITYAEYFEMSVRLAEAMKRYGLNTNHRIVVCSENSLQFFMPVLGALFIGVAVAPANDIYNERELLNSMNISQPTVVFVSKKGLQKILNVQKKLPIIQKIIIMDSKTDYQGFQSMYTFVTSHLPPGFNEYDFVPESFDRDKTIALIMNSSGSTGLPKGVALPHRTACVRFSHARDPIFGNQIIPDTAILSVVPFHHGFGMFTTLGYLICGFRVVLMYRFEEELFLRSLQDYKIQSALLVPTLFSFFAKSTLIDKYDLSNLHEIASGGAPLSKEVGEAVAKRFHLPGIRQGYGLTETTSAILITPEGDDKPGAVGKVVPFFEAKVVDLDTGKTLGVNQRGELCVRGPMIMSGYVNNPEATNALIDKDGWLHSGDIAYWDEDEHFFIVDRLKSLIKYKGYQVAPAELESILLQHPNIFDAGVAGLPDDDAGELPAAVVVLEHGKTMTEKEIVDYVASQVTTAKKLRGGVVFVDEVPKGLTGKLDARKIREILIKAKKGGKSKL

This test concerns the target Luciferin 4-monooxygenase (Photinus pyralis) (UniProt P08659). The experiment in a line: Firefly luciferase (FLuc-C-HiBiT) SDR gain of signal screen - without ATP. Also: nearly all actives have a fitted effect of over 55% in size. As to conditions: Purified FLuc-C-HiBiT, Nano-Glo HiBiT luminescence, no ATP; series mostly up to 32.7 µM. From the text: PI: James Inglese Ph.D. National Center for Advancing Translational Sciences (NCATS), National Institute of Health (NIH), Maryland Discovery and optimization of novel protein-binding ligands underlies many of the methods and applications of biology, drug discovery, clinical diagnostics, and environmental toxicology. Assays for detecting the interaction of, for example, a molecule with a macromolecular target also referred to here as the target of interest (TOI) is dependent on a compatible output technology. Depending on the nature and knowledge surrounding the TOI, whether a receptor, enzyme, regulatory subunit or scaffold, or a sequence-defined nucleic acid folded into a complex tertiary structure, assay strategies can vary widely. Here we exploit ligand-biased changes in the structural dynamics of the target protein to control reporter alpha complementation allowing a non-competitive, non-functional, non-separation measure of ligand-target interaction. […] Secondly, we show the specificity and sensitivity of the SDR for the Abelson tyrosine kinase (ABL1) compared to the serine/threonine protein kinase A, using an enriched chemical library of 128 compounds selected, in part, for activity annotated with ABL1 kinase activity using the Pharos database (3). References: (1) A. S. Dixon et al., NanoLuc Complementation Reporter Optimized for Accurate Measurement of Protein Interactions in Cells. ACS Chem Biol 11, 400-408 (2016). […] Chemistry & Biology, 19, 1060 - 1072 (2012). (3) K. J. Kelleher et al., Pharos 2023: an integrated resource for the understudied human proteome. Nucleic Acids Res 51, D1405-D1416 (2023).
1. Reagent. Dispense 4 uL FLuc-C-HiBiT enzyme-buffer solution per well at a final enzyme concentration of 10 nM with or without 10 uM ATP into columns 2-48 of white, solid bottom medium bind 1536-well plates (Greiner Bio-One) by BioRaptr 2. Dispense respective buffer without enzyme at 4 uL/well in column 1 of assay plates. 2. Compounds. Library compounds and PTC124 control added at 23 nL per well, transfer by Pin Tool. 3. Incubation. Incubate enzyme and compounds at room temperature for >30 min, protect from light. 4. Reagent. (SDR assay) Add 3 uL/well of Nano-Glo HiBiT reagent (Promega) to assay plates for SDR assay without ATP. 5. Incubation. Incubate enzyme and substrate or detection reagent at room temperature for 5-10 min, protect from light. 6. Detector. HiBiT SDR assay measured using CCD-based camera (ViewLux) with settings as follows: Exposure, 1 sec; Gain, High; Speed, Slow; Binning, 2X. REFERENCES: Inglese J, Shamu CE and Guy RK, Reporting data from high throughput screening of small molecule libraries, Nature Chemical Biology, 2007, 3(8): 438-441. doi.org/10.1038/nchembio0807-438.
Background: With HiBiT, luminescence reflects the tagged protein that the partner subunit can reach.
Regarding `COc1ccc(-c2nc3ccccc3s2)cc1NC(=O)COc1ccccc1C`, the Potency result is “inactive”.
The same measure for `Cc1cc(C)n(CCC(=O)N2CCC(Cc3noc(C4CC4)n3)C2)n1` (centres undefined): “inactive”; for `Cc1ccc(Nc2c(-c3ccc(N(C)C)cc3)nc3nc[nH]n23)cc1`: “inactive”.
Next, `Cc1ccc(-n2ncc3c(N4CCC(C(N)=O)CC4)ncnc32)cc1`: “inactive”; `Cc1nnn2c(C(=O)NC3CC3)cccc12`: “inactive”.
On to `O=C(/C=C/c1ccccc1)Nc1cc(-c2nc3cc(Cl)ccc3o2)ccc1Cl`, for which the Potency result was “inactive”.
Next, `Cc1cccc(-c2cccc(NC(=O)C3CCCN(C(=O)CC(F)(F)F)C3)c2)c1` (centres undefined): “inactive”; `CCNC(=O)C1C(c2cccc(NC(=O)c3ccc(OC)cc3)c2)OC(=O)N1Cc1ccc(C)cc1` (centres undefined): “inactive”; `O=C(NCc1ccccc1)C1CCN(C(=O)c2ncn3c2COC(c2ccccc2)C3)CC1` (centres undefined): “inactive”.
The same measure for `Cc1cc2nn(-c3ccc(Cl)cc3)nc2cc1NC(=O)C(C)C`: “inactive”; for `Cc1nn(-c2ccc(C(C)C)cc2)c(C)c1[C@@H]1C=C[C@@H](NC(=O)CC2(CC(=O)O)CCCC2)C1`: “inactive”; for `Cc1ccc(C(=O)Nc2ccc(-c3nc4ccccc4s3)c(O)c2)cc1`: “inactive”.
The same measure for `CC(=O)c1nn(-c2ccc(OC(F)(F)F)cc2)nc1Nc1ccccc1`: “inactive”; for `Fc1ccc(Nc2nc(-c3ccccc3F)no2)cc1`: “inactive”.
As to `CC(=O)Nc1ccc(NC(=O)CCCc2nc(-c3ccc(C(C)(C)C)cc3)no2)cc1`, the Potency result was “inactive”.
The same measure for `OCCN1CCN(c2nc(N3CCCCC3)c3cnn(-c4ccc(Cl)cc4)c3n2)CC1`: “inactive”; for `COc1ccc(-c2cc(N3CCCC(NC(=O)c4ccsc4)C3)n[nH]2)cc1` (centres undefined): “inactive”.
Consider `CN1CCN(C[C@@H]2CN(C(=O)CCCc3ccccc3)C[C@@H]2CO)CC1`, for which the Potency entry is “inactive”.
Next, `Oc1cccc(-c2cc3c(cn2)CN(Cc2cccnc2)CCN3)c1`: “inactive”.
Next, `Cc1ccc(-c2nc(C(=O)N(C)Cc3ccccc3)no2)cc1`: “inactive”.
Next, `Cc1ccc(Cl)cc1-n1ncc2c(N3CCC(C(N)=O)CC3)ncnc21`: “inactive”; `Cc1ccc(-c2nnc(SCc3ccccc3C)o2)cc1`: “inactive”; `Cc1cccc(C(=O)Nc2ccc(-c3nc4ccccc4s3)c(C)c2)c1`: “inactive”.
Consider `OC1(CN2CCCCC2)CCN(c2nc3ccccc3s2)C1` (centres undefined), for which the Potency result was “inactive”.
The same measure for `Cc1ccc(C2Cn3nnc(C(=O)N4CCC(C(=O)NCCc5ccccc5)CC4)c3CO2)cc1` (centres undefined): “inactive”.
Next, `CC(=O)c1ccc(NC(=O)CSc2nnc(NC(=O)Nc3ccccc3)s2)cc1`: “inactive”; `COc1cccc(-c2nc3ccc(-c4ccc5c(c4)OCO5)cc3o2)c1OC`: “inactive”; `O=C(CSc1ccc(F)cc1)Nc1ccccc1-c1nc2ccccc2s1`: “inactive”.
As for `Cn1ccnc1CN1CCc2nc(C(=O)Nc3ccccc3)oc2CC1`, the Potency entry was “inactive”.
The same measure for `CCOC(=O)C1CCN(C(=O)c2cccc3c2CCN3C(=O)Nc2ccccc2)CC1`: “inactive”; for `Cc1ccc2cc(CN3CCN(CC(N)=O)CC3)c(-c3cccs3)nc2c1`: “inactive”; for `O=C(NCc1ccc(F)c(Cl)c1)C1CCN(C(=O)c2ncn3c2COC(c2ccccc2)C3)CC1` (centres undefined): “inactive”.
`OCc1cccc(-c2cc3c(cn2)CN(Cc2ccccc2)CCN3)c1`: the Potency entry is “inactive”.
The same measure for `O=C([C@@H]1C[C@@H](O)[C@H](O)[C@@H]2NC(=S)N(c3ccc(OC(F)(F)F)cc3)[C@@H]21)N1CCCCC1`: “inactive”; for `Cc1nn(-c2ccc(C(C)(C)C)cc2)c(C)c1[C@@H]1C=C[C@@H](NC(=O)c2ccco2)C1`: “inactive”.
Regarding `CNc1nc(C(=O)NCc2ccc3[nH]c(-c4ccc(F)cc4)c(C)c3c2)cs1`, the Potency result is “inactive”.
On to `CCc1cccc(NC(=O)c2cc(-c3ccccc3)n[nH]2)c1`, for which the Potency entry is “inactive”.
Next, `Cc1nn(-c2ccc(C(C)C)cc2)c(C)c1[C@@H]1C=C[C@@H](NC(=O)Nc2ccccc2)C1`: “inactive”; `O=C(NC1CCN(c2cc(-c3ccc(F)cc3)[nH]n2)C1)c1cc2ccccc2[nH]1` (centres undefined): “inactive”.
Next, `COc1ccc(C)cc1NC(=O)Nc1cccc(-c2ccc(N3CCCCC3)nn2)c1`: 8.81 µM (active); `C[S+](=O)([O-])CCn1ncc2cc(OCc3cccc(-c4ccccc4)c3)ccc21`: “inactive”.
Next, `CC(C)C(=O)Nc1cc(-c2nc3ccccc3s2)ccc1Cl`: “inactive”.
With `O=C(Nc1ccccc1)c1nc2c(o1)CCN(Cc1cccc(Cl)c1)CC2`, the Potency result was “inactive”.
Consider `CC(=O)Oc1ccccc1C(=O)Nc1ccc(-c2nc3ccc(C)cc3s2)cc1`, for which the Potency entry was “inactive”.
The same measure for `O=C(NCC1CC1)C1CCN(C(=O)c2ncn3c2COC(c2ccccc2)C3)CC1` (centres undefined): “inactive”; for `OCC1CCCN(c2ncnc3c2cnn3-c2ccccc2)C1` (centres undefined): 1.76 µM (active).
The same measure for `CN1c2cc(C(=O)Nc3ccccc3)ccc2C(=O)N2CCCCCC21` (centres undefined): “inactive”; for `O=C(CCCc1ccccc1)N1CCC2(CC1)CC(O)CCO2` (centres undefined): “inactive”; for `O=C(COc1ccc(Cl)cc1)Nc1ccc(-c2nc3cc(Cl)ccc3o2)c(O)c1`: “inactive”.
The same measure for `Oc1ccc(-c2nc(C3CC3)nc3c2CCN(Cc2cccc(F)c2)CC3)cc1`: “inactive”; for `Cc1nn(-c2ccc(C(C)C)cc2)c(C)c1[C@@H]1C=C[C@@H](NC(=S)NCC(C)C)C1`: “inactive”; for `COc1ccccc1OC1(C(=O)O)CCN(c2ncnc3nc[nH]c23)CC1`: “inactive”.
With `COc1cc(F)ccc1-c1ccc(COc2ccc3c(cnn3CCC(=O)O)c2)cc1`, the Potency result was “inactive”.
As to `COc1ccc(CC(=O)Nc2ccc(-c3nc4ccccc4s3)c(C)c2)cc1`, the Potency result is “inactive”.
